Source: PubChem BioAssay AID1159580 (chemical genetic matrix, 2015)
Among all 5,500 compounds or so, about 2,000 (36%) were called active. Roughly 18% stayed inconclusive and do not appear here. Cut-off read from the data, not from the text of the source: active = normalized growth mostly below about 0.91 (no sharp cut-off); inconclusive = no clear call, values can overlap the other calls; inactive = mostly above about 0.92. This is one part of the list.

Assay: chemical genetic growth profiling, strain panel (AID 1159580);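 note: tested at 20 µM; growth read once vehicle control cultures reached saturation at 30 °C; 1 = growth at the plate median or of vehicle wells; lower values mean less growth of the strain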
Conditions: S. cerevisiae deletion strains, growth OD
[1] = locus YDL101C, strain DUN1, stronger effect = lower value
[2] = locus YHR030C, strain SLT2, stronger effect = lower value

Measured: normalized growth

O=C(Nc1ccc(Cl)cc1)N1CCN(c2ncccc2C(F)(F)F)CC1
inactive: locus YAL013W, strain DEP1, stronger effect = lower value 0.996 | locus YBR229C, strain ROT2, stronger effect = lower value 0.979 | [1] 0.956 | locus YDL134C, strain PPH21, stronger effect = lower value 0.955 | locus YDR150W, strain NUM1, stronger effect = lower value 0.978 | locus YEL061C, strain CIN8, stronger effect = lower value 0.976 | locus YGR078C, strain PAC10, stronger effect = lower value 0.939 | [2] 0.713 | locus YHR087W, strain rtc3, stronger effect = lower value 0.939 | locus YJR043C, strain POL32, stronger effect = lower value 0.97 | locus YJR075W, strain HOC1, stronger effect = lower value 0.908 | locus YLR039C, strain RIC1, stronger effect = lower value 1.04 | locus YLR058C, strain SHM2 (second series), stronger effect = lower value 0.968 | locus YLR085C, strain ARP6, stronger effect = lower value 0.944 | locus YLR262C, strain YPT6, stronger effect = lower value 0.978 | locus YML094W, strain GIM5, stronger effect = lower value 0.957 | locus YMR219W, strain ESC1, stronger effect = lower value 0.976 | locus YMR263W, strain SAP30, stronger effect = lower value 0.969 | locus YMR307W, strain GAS1, stronger effect = lower value 0.805 | locus YNL153C, strain GIM3, stronger effect = lower value 0.946 | locus YNL298W, strain CLA4 (second series), stronger effect = lower value 0.893 | locus YNL322C, strain KRE1, stronger effect = lower value 0.988 | locus YNR030W, strain Alg12, stronger effect = lower value 0.956 | locus YOL006C, strain TOP1, stronger effect = lower value 0.782 | locus YPL055C, strain LGE1, stronger effect = lower value 0.943 | locus YPL241C, strain CIN2, stronger effect = lower value 0.92 | locus YPR135W, strain CTF4, stronger effect = lower value 1.04

N#Cc1nccnc1N1CCN(C(=O)Nc2cc(Cl)cc(Cl)c2)CC1
inactive: locus YAR019C, strain CDC15, stronger effect = lower value 0.963 | locus YBL105C, strain PKC1, stronger effect = lower value 0.972 | locus YBR135W, strain CKS1, stronger effect = lower value 0.947 | locus YBR136W, strain MEC1, stronger effect = lower value 0.972 | locus YBR160W, strain CDC28, stronger effect = lower value 0.965 | locus YDL017W, strain CDC7, stronger effect = lower value 0.969 | locus YDL028C, strain MPS1, stronger effect = lower value 0.965 | [1] 0.975 | locus YDL108W, strain KIN28, stronger effect = lower value 0.968 | locus YDL132W, strain cdc53, stronger effect = lower value 0.967 | locus YDL214C, strain PRR2, stronger effect = lower value 0.955 | locus YDR052C, strain DBF4, stronger effect = lower value 0.969 | locus YDR054C, strain cdc34, stronger effect = lower value 0.952 | locus YDR226W, strain ADK1, stronger effect = lower value 0.965 | locus YDR477W, strain SNF1, stronger effect = lower value 0.923 | locus YER123W, strain YCK3, stronger effect = lower value 0.946 | locus YER133W, strain GLC7, stronger effect = lower value 0.967 | locus YFL009W, strain cdc4, stronger effect = lower value 0.951 | locus YFL029C, strain CAK1, stronger effect = lower value 0.958 | locus YFR003C, strain YPI1, stronger effect = lower value 0.972 | locus YFR019W, strain FAB1, stronger effect = lower value 0.947 | locus YFR028C, strain CDC14, stronger effect = lower value 0.966 | locus YGR040W, strain KSS1, stronger effect = lower value 0.946 | locus YGR052W, strain FMP48, stronger effect = lower value 1.05 | locus YGR092W, strain DBF2, stronger effect = lower value 0.896 | locus YHR079C, strain IRE1, stronger effect = lower value 0.739 | locus YHR082C, strain KSP1, stronger effect = lower value 0.964 | locus YHR205W, strain SCH9, stronger effect = lower value 0.946 | locus YIL147C, strain SLN1, stronger effect = lower value 0.966 | locus YJL095W, strain BCK1, stronger effect = lower value 0.824 | locus YJL128C, strain PBS2, stronger effect = lower value 0.954 | locus YJL157C, strain FAR1, stronger effect = lower value 0.925 | locus YJR016C, strain ILV3, stronger effect = lower value 0.952 | locus YJR066W, strain TOR1 (second series), stronger effect = lower value 0.934 | locus YJR066W, strain TOR1, stronger effect = lower value 0.891 | locus YKL048C, strain ELM1, stronger effect = lower value 0.959 | locus YKL067W, strain YNK1, stronger effect = lower value 0.959 | locus YKL101W, strain HSL1, stronger effect = lower value 0.938 | locus YKL193C, strain SDS22, stronger effect = lower value 0.961 | locus YKL203C, strain TOR2, stronger effect = lower value 0.985 | locus YLR113W, strain HOG1, stronger effect = lower value 0.892 | locus YLR133W, strain CKI1, stronger effect = lower value 0.942 | locus YLR403W, strain SFP1, stronger effect = lower value 0.949 | locus YML070W, strain DAK1, stronger effect = lower value 0.94 | locus YMR001C, strain CDC5, stronger effect = lower value 0.968 | locus YMR205C, strain PFK2 (second series), stronger effect = lower value 0.947 | locus YMR277W, strain FCP1, stronger effect = lower value 0.97 | locus YNL006W, strain LST8, stronger effect = lower value 0.961 | locus YNL020C, strain ARK1, stronger effect = lower value 0.934 | locus YNL161W, strain CBK1, stronger effect = lower value 0.961 | locus YNL183C, strain NPR1, stronger effect = lower value 0.952 | locus YNL207W, strain RIO2, stronger effect = lower value 0.971 | locus YNL222W, strain SSU72, stronger effect = lower value 0.967 | locus YNL307C, strain MCK1 (second series), stronger effect = lower value 0.941 | locus YOL078W, strain AVO1, stronger effect = lower value 0.961 | locus YOL136C, strain PFK27, stronger effect = lower value 0.924 | locus YOR061W, strain CKA2, stronger effect = lower value 0.931 | locus YOR119C, strain RIO1, stronger effect = lower value 1.02 | locus YOR231W, strain MKK1, stronger effect = lower value 0.883 | locus YOR329C, strain SCD5, stronger effect = lower value 0.971 | locus YPL031C, strain PHO85, stronger effect = lower value 0.9 | locus YPL153C, strain RAD53, stronger effect = lower value 0.906 | locus YPL204W, strain HRR25, stronger effect = lower value 0.915 | locus YPL209C, strain IPL1, stronger effect = lower value 0.974 | locus YPL256C, strain CLN2, stronger effect = lower value 0.922 | locus YPR025C, strain CCL1, stronger effect = lower value 0.959 | locus YPR106W, strain ISR1, stronger effect = lower value 0.986 | locus YPR111W, strain DBF20, stronger effect = lower value 0.958 | strain NNK1, stronger effect = lower value 0.973 | strain TSCII, stronger effect = lower value 0.953
active: [2] 0.714
